Rows were chosen to be rich in hits. Some 3.6% of all compounds tested hit in one or more screens of this group.
PI5P4K alpha inh: blocks human PI5P4K alpha kinase activity | max response, % | PI5P4Kalpha enzyme, ADP-Glo luminescence, 60 min; hits give low values | P48426 | 330,000 tested, 1.2% active; active = max response of -50% or lower; inconclusive = between -30% and -50%; inactive = -30% or higher; also: value at the top dose of about 77 µM; % is scaled to controls: 0 for no effect and ±100 for the full control effect
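ADP-Glo luminescence end-point read after a 60 min room-temperature kinase reaction of PI5P4Kalpha plus substrate, initiated with ATP at 5 microM final. Buffer: 0.038 M HEPES pH 7.4, EGTA, 0.1% CHAPS, 5% DMSO.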
KAT2A inh: blocks human GCN5L2 histone acetyltransferase. GCN5L2 HAT assay, ThioGlo1 CoA-SH fluorescence. Q92830. AID 504327. Potency, µM (titrated, usually from 58.9 µM), for inactives: top-dose activity change, negative = inhibition, actives largely listed as inhibitors. 390,000 tested, 0.21% active; also: potency is read from the fitted curve at half-maximal effect; % is scaled to controls: 0 for no effect and ±100 for the full control effect
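qHTS, 1536-well. 20nM enzyme, pH 7.5 HEPES/EDTA/Tween-20 buffer; 15 min compound preinc., RT. Start: 75uM H3(1-25), 70uM AcCoA, 50uM ThioGlo1. Read Ex340/Em540 at t=0 (autofluorescence flag) and t=20 min.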
PLK1 PBD block: inhibitors of human PLK1 polo-box domain binding. Potency, µM, inactives show max response, negative = inhibition, usual class: inhibitors. P53350. Plk1 PBD binding of FITC phosphopeptide, fluorescence polarization. 360,000 tested, 2.8% active; also: potency is read from the fitted curve at half-maximal effect; series mostly up to about 57 µM; % is scaled to controls: 0 for no effect and ±100 for the full control effect; nearly all actives have a fitted effect of over 65% in size
VDR inh: vitamin D3 receptor (human) inhibition; P11473; VDR-SRC2-3 peptide fluorescence polarization, 2 h; Potency, µM, inactives show max response, negative = inhibition, usual class: inhibitors; 400,000 tested, 0.93% active; also: potency is read from the fitted curve at half-maximal effect; % is scaled to controls: 0 for no effect and ±100 for the full control effect
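Signal is fluorescence polarization, reporting how far test compounds block the interaction of VDR with the SRC2-3 coregulator peptide after a 2 h room-temperature incubation.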
Rango dissoc inh: prevents RanGTP from dissociating the Rango-importin beta complex. O95149+P62826. Biochemical FRET Rango-importin beta, RanGTP-induced dissociation. Potency, µM (titrated, usually from 46.1 µM), for the others: at the highest dose activity change, negative = inhibition. 340,000 tested, 0.071% active. AID 540253; calls by dose curve; also: potency is read from the fitted curve at half-maximal effect; % of control where 0% means no effect; nearly all actives have a fitted effect of over 45% in size
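Two FRET readings bracket the reaction: one 5 min after compound meets Rango–importin beta, another 45 min after RanGTP-RCC1 (0.6 uM Ran, 0.2 uM RCC1, 2 mM GTP) is added. Only the second defines inhibition.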
Rango-impB inh: prevents formation of the Rango-importin beta complex; Q14974; Rango CFP/YFP FRET sensor + importin beta, 45 min; Potency, µM (series often up to 92.2 µM), without a hit: at the highest dose inhibition of complex formation; 340,000 tested, 0.031% active; AID 540263; calls by dose curve;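 also: potency is read from the fitted curve at half-maximal effect; 0% = DMSO wells and 100% = buffer wells lacking importin beta; nearly all actives have a fitted effect of over 15% in size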
Target sequence (Q14974 whole entry, looked up): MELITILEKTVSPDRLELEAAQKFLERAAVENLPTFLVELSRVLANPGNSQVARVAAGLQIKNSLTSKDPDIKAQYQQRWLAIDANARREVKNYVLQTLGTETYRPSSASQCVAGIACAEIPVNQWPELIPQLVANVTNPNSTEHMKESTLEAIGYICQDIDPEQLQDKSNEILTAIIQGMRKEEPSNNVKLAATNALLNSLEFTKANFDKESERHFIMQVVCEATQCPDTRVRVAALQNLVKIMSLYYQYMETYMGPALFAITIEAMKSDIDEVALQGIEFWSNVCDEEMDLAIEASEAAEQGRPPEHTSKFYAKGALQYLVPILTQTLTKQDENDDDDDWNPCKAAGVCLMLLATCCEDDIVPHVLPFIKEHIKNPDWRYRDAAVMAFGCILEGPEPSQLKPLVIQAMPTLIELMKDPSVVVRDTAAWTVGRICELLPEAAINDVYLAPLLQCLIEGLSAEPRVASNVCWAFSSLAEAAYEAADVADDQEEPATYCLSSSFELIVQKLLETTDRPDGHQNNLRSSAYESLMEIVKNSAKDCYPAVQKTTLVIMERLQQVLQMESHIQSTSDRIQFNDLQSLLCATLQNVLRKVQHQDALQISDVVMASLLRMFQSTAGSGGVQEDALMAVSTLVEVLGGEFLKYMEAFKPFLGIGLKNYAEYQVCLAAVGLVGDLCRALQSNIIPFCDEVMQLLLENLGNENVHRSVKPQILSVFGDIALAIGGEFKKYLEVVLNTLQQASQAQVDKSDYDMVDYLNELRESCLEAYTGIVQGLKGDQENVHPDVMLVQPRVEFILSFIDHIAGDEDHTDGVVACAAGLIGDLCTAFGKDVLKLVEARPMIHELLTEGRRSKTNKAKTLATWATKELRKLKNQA
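Inhibition scored from the CFP 486 nm/YFP 530 nm FRET ratio 45 min after adding 0.125 microM importin beta to 50 nM Rango biosensor preincubated 5 min with compound (room temperature, PBS with DTT, Tween-20, BSA). No-importin wells as positive control.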
The depositor's hits bear a star; [ ] = another dose, or the depositor's remark. Unless noted, calls follow the shape of the dose curve; as a rule, active = well fitted curve in the direction sought with a large enough effect; inconclusive = small, poorly fitted or top-dose-only effect, or another doubt; inactive = no such curve, though single readings can be large; an effect the other way counts as inactive or inconclusive.

CC[N+](CC)(CC)CC[C@](O)(c1ccccc1)C1CCCCC1 was read as KAT2A inh -2.2%[21.4 µM] and VDR inh -12.1%.
Cc1ccc(NC(=S)N2CCC(c3ccc(C)cc3)C2)cc1 (stereo unspecified) was read as PI5P4K alpha inh -10.0, KAT2A inh -17.8%, PLK1 PBD block 21.2µM*, VDR inh inconclusive, Rango dissoc inh 2.1% and Rango-impB inh 0.6%.
Screening CNS(=O)(=O)c1cccc(C(=O)OCC(=O)c2ccc(S(=O)(=O)N3CCCCC3)cc2)c1 returned PI5P4K alpha inh -55.6*, KAT2A inh -7.7%, PLK1 PBD block -5.8%, VDR inh 0.2%, Rango dissoc inh 4.8% and Rango-impB inh -0.9%.
For CCOC(=O)c1c(NC(=O)/C=C\C(=O)O)sc(C)c1-c1ccccc1 the results were PI5P4K alpha inh inconclusive, KAT2A inh -1.0%, PLK1 PBD block 21.2µM*, VDR inh -26.4%, Rango dissoc inh 6.8% and Rango-impB inh 1.3%.
Screening COC(=O)c1cccc(NC(=O)Cc2coc3cc(OC)ccc23)c1 returned KAT2A inh -0.8%, PLK1 PBD block -5.7%, VDR inh 0.1%, Rango dissoc inh -3.2% and Rango-impB inh -4.7%.
`Cc1ccc2sc(C)[n+](CCC(C)S(=O)(=O)[O-])c2c1` (stereo unspecified) gave PI5P4K alpha inh 1.2, KAT2A inh -5.2%, PLK1 PBD block -12.9%, VDR inh inconclusive, Rango dissoc inh 1.1% and Rango-impB inh 7.6%.
Screening CCN(CC)CC(=O)c1ccc(-c2ccccc2)cc1 returned KAT2A inh -7.6%, PLK1 PBD block inconclusive, VDR inh 39.8µM*, Rango dissoc inh 12.8% and Rango-impB inh -0.4%.
For CC(=O)N1CCCc2ccc(NC(=O)c3ccc(C(F)(F)F)cc3)cc21 the results were KAT2A inh 14.2% and VDR inh 8.8%.
Screening CN(Cc1ccccc1)c1ccc2cc(S(=O)(=O)N3CCCCC3)ccc2n1 returned KAT2A inh 18.9% and VDR inh -6.9%.
C=CCN(C(=O)CCC(=O)Nc1cc(C)on1)C(C(=O)NC1CCCC1)c1ccc(CC)cc1 (stereo unspecified) was read as PI5P4K alpha inh -7.0, KAT2A inh -3.7%, PLK1 PBD block 26.7µM*, VDR inh inconclusive, Rango dissoc inh -4.1% and Rango-impB inh -0.6%.
O=[N+]([O-])c1ccc(N=NNc2ccccc2)cc1 was read as PI5P4K alpha inh -3.9, KAT2A inh -13.5%, PLK1 PBD block 29.9µM*, VDR inh -23.5%, Rango dissoc inh -3.0% and Rango-impB inh 4.2%.
Screening Cn1cc(/C=C2/SC(=O)N(c3ccccc3)C2=O)c2ccccc21 returned PI5P4K alpha inh -0.2, KAT2A inh inconclusive, PLK1 PBD block -7.3%, VDR inh -11.7%, Rango dissoc inh -27.1% and Rango-impB inh inconclusive.
For CC(C)(C)c1cc(CNC2CS(=O)(=O)C[C@@H]2O)cc(C(C)(C)C)c1O (stereo partly specified) the results were PI5P4K alpha inh -0.4, KAT2A inh -7.7%, PLK1 PBD block inconclusive, VDR inh 50.1µM*, Rango dissoc inh -21.7% and Rango-impB inh 1.6%.
Screening N#Cc1c(-c2ccc(F)cc2)cc(-c2cccnc2)nc1N returned PI5P4K alpha inh -8.9, KAT2A inh -1.1%, PLK1 PBD block -1.4%, VDR inh -3.7%, Rango dissoc inh 33.9% and Rango-impB inh 0.0%.
For CCc1ccc([C@H]2C(C(=O)O)=C[C@@H](CC3CCCC3)N2S(=O)(=O)c2ccc(C)cc2)cc1 the results were PI5P4K alpha inh 1.8, KAT2A inh -26.9%, PLK1 PBD block 21.2µM*, VDR inh -11.0%, Rango dissoc inh -6.1% and Rango-impB inh 2.7%.
`CNc1ccc(C(=O)Oc2cc(O/N=[N+](\[O-])N(C)C)c([N+](=O)[O-])cc2[N+](=O)[O-])cc1` gave VDR inh -3.6%.
Screening O=C1CSC(=S)N1N=Cc1cccc2ccccc12 returned PI5P4K alpha inh inconclusive, PLK1 PBD block -20.1%, VDR inh -21.1%, Rango dissoc inh -5.0% and Rango-impB inh -2.9%.
CCn1c(Cl)c(C=O)s/c1=N\S(=O)(=O)c1ccccc1 was read as PI5P4K alpha inh -11.4, KAT2A inh -11.4%, PLK1 PBD block 11.9µM*, VDR inh 3.16µM*, Rango dissoc inh 5.7% and Rango-impB inh 1.2%.
`CS(=O)(=O)Nc1nnc(C2CCCC2)s1` gave PI5P4K alpha inh -18.0, KAT2A inh 26.0%, PLK1 PBD block 18.9µM*, VDR inh 1.0%, Rango dissoc inh -3.7% and Rango-impB inh 0.0%.
Screening Cc1c(C)c2c(c(C)c1O)CCC(C)(COc1ccc(Cc3sc(=O)[nH]c3O)cc1)O2 (stereo unspecified) returned KAT2A inh -37.7% and VDR inh -10.3%.
For O=C1/C(=C\c2cc(Br)cc(Br)c2O)SC(=S)N1Cc1ccccc1 the results were PI5P4K alpha inh inconclusive, KAT2A inh -0.9%, PLK1 PBD block 9.47µM*, VDR inh 50.1µM*, Rango dissoc inh -29.8% and Rango-impB inh inconclusive.
Screening CC(C)c1ccc(NC(=O)C2CCN(c3ncnc4c3nc3n4CCCCC3)CC2)cc1 returned PI5P4K alpha inh 6.7, KAT2A inh -0.9%, PLK1 PBD block 29.9µM*, VDR inh -20.6%, Rango dissoc inh 4.3% and Rango-impB inh 0.7%.

Compound activity: PubChem, National Center for Advancing Translational Sciences (NCATS)
